In the library only some 3.3% were active in any assay of this set; here they are far more common.
PfGluPho inh: PfG6PD (Plasmodium falciparum) enzyme inhibition | 350,000 tested, 0.78% active | inhibition, % at 20 µM | AID 504690 | PfGluPho enzyme, NADPH resazurin-diaphorase fluorescence;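 active means inhibition reaching at least a set limit at 20 µM in the primary screen, cut at about 59% in these data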;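 further: 0% = DMSO wells with substrate and 100% = DMSO wells lacking glucose-6-phosphate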
PfM18AAP inh-1: blocks P. falciparum M18 aspartyl aminopeptidase. inhibition, % at 7.35 µM. recombinant PfM18AAP, H-Glu-NHMec fluorogenic cleavage. 290,000 tested, 1.2% active. AID 1822;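 active means inhibition above the campaign mean inhibition over all tested compounds plus 3 SD, cut at about 28% in these data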;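 further: 0% = plate median of test compound wells and 100% = 2 mM ZnCl2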
MBD2 inh: blocks human MBD2 binding to methylated DNA; 370,000 tested, 0.31% active; AID 686964; TR-FRET, MBD2 binding to methylated oligonucleotide; inhibition, % at 4.4 µM; Q9UBB5; in the data active means inhibition above about 13%
PRMT1 FP inh: blocks human protein arginine methyltransferase 1 | Q99873 | recombinant PRMT1, activity-based probe fluorescence polarization | inhibition, % at 2.79 µM | 370,000 tested, 1.3% active | AID 652257;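 active means inhibition above about 21% made by adding two undisclosed values, limit read from the data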
UHRF1 binding: UHRF1 methyl-DNA binding inhibition | UHRF1 binding to methylated oligo, TR-FRET | inhibition, % at 4.4 µM | 370,000 tested, 0.75% active | AID 687016; in the data active means inhibition above about 21%;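 further: UHRF1 SRA domain binding a hemimethylated CpG hairpin DNA probe; 0% = median of test compound wells and 100% = reference inhibitor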
PfM18AAP inh-2: PfM18AAP inhibition, confirmation; shares compounds with PfM18AAP inh-1; recombinant PfM18AAP, H-Glu-NHMec fluorogenic cleavage; inhibition, % at 7.35 µM; 2,400 tested, 28% active; AID 2170;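 active means mean inhibition over replicate wells above the hit cutoff set for the earlier primary screen, cut at about 29% in these data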;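 further: 0% = median of test compound wells and 100% = 2 mM ZnCl2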
CTSL1 counter: counter-screen for PFM18AAP inhibitors: confirmation of human cathepsin L inhibitors; purified cathepsin L1, Z-Leu-Arg-MCA fluorescence; shares compounds with PfM18AAP inh-1; inhibition, % at 5.96 µM; 2,400 tested, under 10 active;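 active means average inhibition across replicates above the hit cutoff set in the earlier primary screen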;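 further: 0% = median of test compound wells and 100% = Z-Phe-Ala-diazomethylketone 1 µM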
Target sequence (P07711 whole entry, looked up): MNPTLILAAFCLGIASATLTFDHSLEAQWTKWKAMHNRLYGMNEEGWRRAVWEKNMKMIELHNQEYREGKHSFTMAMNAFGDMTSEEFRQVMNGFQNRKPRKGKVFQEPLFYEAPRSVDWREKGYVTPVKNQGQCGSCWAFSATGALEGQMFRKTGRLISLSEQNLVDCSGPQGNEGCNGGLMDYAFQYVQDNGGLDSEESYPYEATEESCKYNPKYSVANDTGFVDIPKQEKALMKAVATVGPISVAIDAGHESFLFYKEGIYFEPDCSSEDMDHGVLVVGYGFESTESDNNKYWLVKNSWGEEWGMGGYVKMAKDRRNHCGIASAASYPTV
The depositor's hits bear a star.

`O=C(Nn1cnnc1)c1ccc(F)cc1` gave PfGluPho inh -6.8, PfM18AAP inh-1 32.4*, MBD2 inh -3.1, PRMT1 FP inh -2.2, UHRF1 binding 3.3, PfM18AAP inh-2 15.6 and CTSL1 counter 1.0.
Screening CCCCc1c(-c2ccccc2OC)ncn1Cc1cccc(F)c1 returned MBD2 inh -3.9, PRMT1 FP inh 3.6 and UHRF1 binding -2.2.
Screening CN(C)/C=C/c1oc2ccc(O)cc2c1[N+](=O)[O-] returned PfGluPho inh 25.5, PfM18AAP inh-1 35.8*, MBD2 inh -15.8, PRMT1 FP inh 13.9, UHRF1 binding -21.8, PfM18AAP inh-2 -34.9 and CTSL1 counter 11.2.
`O=C1N(CCCO)CCC12CCC(c1ccccc1)CC2` (stereo not drawn) gave MBD2 inh 0.8, PRMT1 FP inh -2.2 and UHRF1 binding -0.8.
Screening CCOc1cc(C2C(C(=O)c3ccco3)=C(O)C(=O)N2CCc2ccccc2)ccc1O (stereo not drawn) returned PfGluPho inh -4.2, PfM18AAP inh-1 32.8*, MBD2 inh -8.8, PRMT1 FP inh 3.6, UHRF1 binding -0.4, PfM18AAP inh-2 -4.8 and CTSL1 counter 5.5.
For O=c1c2ccccc2cnn1Cc1n[nH]c(=S)n1-c1ccccc1 the results were PfGluPho inh 39.2, PfM18AAP inh-1 34.8*, MBD2 inh 1.5, PRMT1 FP inh -2.6, UHRF1 binding -0.6, PfM18AAP inh-2 18.5 and CTSL1 counter 3.9.
Screening CC(C)c1nnc(NC(=O)CCS(=O)(=O)c2ccccc2)s1 returned PfGluPho inh -4.4, PfM18AAP inh-1 1.7, MBD2 inh -0.6, PRMT1 FP inh 2.0 and UHRF1 binding 0.2.
`COC(=O)[C@]12C[C@H](CC(=O)NCCc3ccccc3OC)C(=O)N(Cc3ccc4c(c3)OCO4)C1=C[C@H](COCc1ccccc1)O[C@@H]2C` gave MBD2 inh 5.5, PRMT1 FP inh 6.5 and UHRF1 binding 0.4.
For S=c1nc(-c2ccccc2)[nH]n1-c1ccccc1 the results were PfGluPho inh 53.3, PfM18AAP inh-1 19.0, MBD2 inh 3.1, PRMT1 FP inh 5.9 and UHRF1 binding -3.1.
For CCCCC(=O)NNC(=S)NC(=O)c1ccc(C)cc1 the results were PfGluPho inh 17.3, PfM18AAP inh-1 45.6*, MBD2 inh -1.6, PRMT1 FP inh 9.0, UHRF1 binding -1.4, PfM18AAP inh-2 -28.5 and CTSL1 counter 0.5.
`COc1ccc(-c2cc3ccc(OC)cc3cn2)cc1` gave PfGluPho inh 30.3, MBD2 inh 2.6, PRMT1 FP inh 2.1 and UHRF1 binding -0.8.
`CCC(c1nnc(SCC(=O)Nc2nnc(-c3ccccc3)o2)o1)N(C)C` (stereo not drawn) gave PfGluPho inh -9.2, PfM18AAP inh-1 69.0*, MBD2 inh -6.1, PRMT1 FP inh 1.6, UHRF1 binding 0.9, PfM18AAP inh-2 35.0* and CTSL1 counter 2.3.
Cc1c(C(=O)NCc2n[nH]c(=S)n2-c2ccc(F)cc2)cccc1[N+](=O)[O-] was read as PfGluPho inh 35.2, PfM18AAP inh-1 32.6*, MBD2 inh -4.1, PRMT1 FP inh -2.0, UHRF1 binding 2.8, PfM18AAP inh-2 8.0 and CTSL1 counter 2.1.
`Nc1c(C(=O)N/N=C/c2cccnc2)oc2nc(-c3ccccc3)cc(-c3ccco3)c12` gave PfGluPho inh 17.5, PfM18AAP inh-1 9.1, MBD2 inh -6.9, PRMT1 FP inh 3.3 and UHRF1 binding -4.9.
For S=c1[nH]nc(Cc2noc3ccccc23)n1-c1ccccc1 the results were PfGluPho inh 26.0, PfM18AAP inh-1 33.1*, MBD2 inh 3.5, PRMT1 FP inh 1.4, UHRF1 binding -2.0, PfM18AAP inh-2 -1.2 and CTSL1 counter -2.6.
O=C(CS(=O)(=O)c1ccc(Cl)cc1)NCc1ccccc1 was read as PfGluPho inh 9.3, PfM18AAP inh-1 1.6, MBD2 inh 1.4, PRMT1 FP inh 0.1 and UHRF1 binding -1.5.
Screening O=C(NNC(=O)c1cc(O)c(O)c(O)c1)NC1CCCCC1 returned PfGluPho inh 7.8, PfM18AAP inh-1 46.5*, MBD2 inh 2.3, PRMT1 FP inh 14.6, UHRF1 binding 2.8, PfM18AAP inh-2 11.4 and CTSL1 counter -2.9.
`CC(C)CNc1nnnc2c1sc1nc(N3CCOCC3)c3c(c12)CC(C)(C)SC3` gave PfGluPho inh 17.3, PfM18AAP inh-1 -1.8, MBD2 inh -3.3, PRMT1 FP inh 0.5 and UHRF1 binding 4.3.
